About 83,000 compounds went through this panel and 20% of them were active in at least one assay; those are over-represented in the sample as a whole.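 Growth was measured after 48 h exposure to one concentration of compound in 96-well plates. Values under 10 count as active.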 Activity calls are given as the source filed them.
Legend:
Assay in all cases: NCI-60 one-dose screen, 48 h (100 = growth as untreated, 0 = no growth, -100 = all killed)
Conditions in all cases: 10 µM unless noted
DU-145 prostate = tested on: DU-145 prostate
K-562 leukemia = tested on: K-562 leukemia
MALME-3M melanoma = tested on: MALME-3M melanoma
MDA-MB-231 breast = tested on: MDA-MB-231 breast
RXF 393 renal = tested on: RXF 393 renal
SF-268 CNS = tested on: SF-268 CNS
SF-295 CNS = tested on: SF-295 CNS
SF-539 CNS = tested on: SF-539 CNS
UACC-257 melanoma = tested on: UACC-257 melanoma
M14 melanoma = tested on: M14 melanoma

Measured: growth

Nc1cnc(C(=O)NNc2nc3cc(F)ccc3n3cccc23)cn1
inactive: DU-145 prostate 37.8% | K-562 leukemia 23.7% | MALME-3M melanoma 59.9% | MDA-MB-231 breast 35.9% | RXF 393 renal 70.6% | SF-268 CNS 36% | SF-295 CNS 12.7% | SF-539 CNS 33.9% | UACC-257 melanoma 50.9% | M14 melanoma 23.3%

O=C(CN1CCOCC1)Nc1nc(-c2cc3ccccc3oc2=O)cs1
inactive: DU-145 prostate 106% | K-562 leukemia 96.3% | MALME-3M melanoma 102% | MDA-MB-231 breast 93.6% | RXF 393 renal 109% | SF-268 CNS 90.1% | SF-295 CNS 101% | SF-539 CNS 97.6% | UACC-257 melanoma 106% | M14 melanoma 101%

Cc1ccc(Nn2c(SCC(=O)Nc3nc(-c4ccccc4)cs3)nc(C)c2C)cc1
inactive: DU-145 prostate 83.4% | K-562 leukemia 37.7% | MALME-3M melanoma 92% | MDA-MB-231 breast 46% | RXF 393 renal 61.5% | SF-268 CNS 81.7% | SF-295 CNS 46.1% | SF-539 CNS 73.7% | UACC-257 melanoma 54.1% | M14 melanoma 77%

CC(C)COc1nc2c(c(=O)n(C)c(=O)n2C)n1C
inactive: DU-145 prostate 111% | K-562 leukemia 98% | MALME-3M melanoma 121% | MDA-MB-231 breast 108% | RXF 393 renal 126% | SF-268 CNS 98.5% | SF-295 CNS 112% | SF-539 CNS 91.8% | UACC-257 melanoma 67.2% | M14 melanoma 108%

COCCNC(=O)Nc1ccc2nc(-c3cccs3)c(-c3cccs3)nc2c1
inactive: DU-145 prostate 96.2% | K-562 leukemia 83.3% | MALME-3M melanoma 94.8% | MDA-MB-231 breast 92.3% | RXF 393 renal 82.5% | SF-268 CNS 102% | SF-295 CNS 78.6% | SF-539 CNS 85.6% | UACC-257 melanoma 103% | M14 melanoma 103%

C=CCc1c(O)c(C(=O)/C=C/c2ccccc2)c(OC)c2ccoc12
inactive: DU-145 prostate 63.2% | K-562 leukemia 46.8% | MALME-3M melanoma 79.4% | MDA-MB-231 breast 47.6% | SF-268 CNS 43% | SF-295 CNS 34.5% | SF-539 CNS 24.8% | UACC-257 melanoma 40.6% | M14 melanoma 59.3%
active: RXF 393 renal 7.33%

COc1cc(-c2nc3sccn3c2-c2ccnc(NCCNS(=O)(=O)c3ccccc3)n2)ccc1F
inactive: DU-145 prostate 61.4% | K-562 leukemia 28.3% | MALME-3M melanoma 49.2% | MDA-MB-231 breast 48.8% | RXF 393 renal 21.5% | SF-268 CNS 48.6% | SF-295 CNS 66.4% | SF-539 CNS 83.8% | UACC-257 melanoma 62.4% | M14 melanoma 38.6%

O=C(Nc1ccc(OS(=O)(=O)c2ccc(F)cc2)cc1)C1CCCCCC1
inactive: DU-145 prostate 90.6% | K-562 leukemia 55.4% | MALME-3M melanoma 99.6% | MDA-MB-231 breast 82.7% | RXF 393 renal 105% | SF-268 CNS 88.2% | SF-295 CNS 98% | SF-539 CNS 89.7% | UACC-257 melanoma 93.9% | M14 melanoma 85.9%

CCOC(=O)c1cc2c(n1C)-c1nc(NC(C)=O)sc1CCC2
inactive: DU-145 prostate 94.3% | K-562 leukemia 96.6% | MALME-3M melanoma 108% | MDA-MB-231 breast 55.1% | RXF 393 renal 83.1% | SF-268 CNS 77.4% | SF-295 CNS 84.1% | SF-539 CNS 83.2% | UACC-257 melanoma 67.8% | M14 melanoma 89.1%

COC12C=C/C(=C(/C(=O)OCc3ccncn3)C(=O)CCCCCCCCC3(OC)C=C/C(=C(/C(=O)OCc4ccncn4)C(=O)CCCCCCCC1)O3)O2
active: DU-145 prostate -41.8% | K-562 leukemia -5.58% | MALME-3M melanoma -54.3% | RXF 393 renal -77.3% | SF-268 CNS -3.7% | SF-295 CNS -15.9% | SF-539 CNS -18.2% | UACC-257 melanoma 4.41% | M14 melanoma -22.1%
inactive: MDA-MB-231 breast 10.6%

O=C1Nc2ccccc2/C1=C/c1nc2ccccc2c(=O)[nH]1
inactive: DU-145 prostate 99.3% | K-562 leukemia 86.2% | MALME-3M melanoma 92.8% | MDA-MB-231 breast 84.5% | RXF 393 renal 96% | SF-268 CNS 94.6% | SF-295 CNS 101% | SF-539 CNS 93.6% | UACC-257 melanoma 104% | M14 melanoma 82.2%

CCC(C)N(CCNc1cc(OC)cc2cccnc12)CC(C)C (stereo not given)
inactive: DU-145 prostate 112% | K-562 leukemia 83.1% | MALME-3M melanoma 119% | MDA-MB-231 breast 87.8% | RXF 393 renal 122% | SF-268 CNS 96.4% | SF-295 CNS 110% | SF-539 CNS 115% | UACC-257 melanoma 99.8% | M14 melanoma 110%

COc1cc(-c2csc(NC(=O)c3ccc(N4CCOCC4)c(C(F)(F)F)c3)n2)cc(OC)c1OC
inactive: DU-145 prostate 53.4% | K-562 leukemia 18.9% | MALME-3M melanoma 29.3% | MDA-MB-231 breast 71.4% | RXF 393 renal 62% | SF-268 CNS 40% | SF-295 CNS 21.9% | SF-539 CNS 49.6% | UACC-257 melanoma 26.6% | M14 melanoma 12.9%

CC1=C2[C@@H](CC1)[C@]1(C)O[C@@](C(C)C)(C[C@H]1OC(=O)[C@H](C)O)[C@H]2OC(=O)/C=C/c1ccccc1
inactive: DU-145 prostate 105% | K-562 leukemia 68.7% | MALME-3M melanoma 101% | MDA-MB-231 breast 83.1% | RXF 393 renal 30.8% | SF-268 CNS 41% | SF-295 CNS 78.7% | SF-539 CNS 96.8% | UACC-257 melanoma 90.5% | M14 melanoma 87.2%

CCCC/C(CC)=N\NS(=O)(=O)c1ccc([N+](=O)[O-])cc1
inactive: DU-145 prostate 97.2% | K-562 leukemia 95% | MALME-3M melanoma 101% | MDA-MB-231 breast 96.2% | RXF 393 renal 110% | SF-268 CNS 100% | SF-295 CNS 108% | SF-539 CNS 101% | UACC-257 melanoma 88.7% | M14 melanoma 101%

COC(=O)Nc1nc2ccc(S(=O)c3ccccc3)cc2[nH]1 (stereo not given)
inactive: DU-145 prostate 96.3% | K-562 leukemia 29.9% | MALME-3M melanoma 83.7% | MDA-MB-231 breast 68.4% | RXF 393 renal 107% | SF-268 CNS 84.8% | SF-295 CNS 58.4% | SF-539 CNS 73.6% | UACC-257 melanoma 73.9% | M14 melanoma 44.5%

Nc1c(C(=O)Nc2ccccc2C(F)(F)F)sc2nc3c(cc12)CCC3
inactive: DU-145 prostate 108% | K-562 leukemia 94.4% | MALME-3M melanoma 99.8% | MDA-MB-231 breast 92% | RXF 393 renal 84.6% | SF-268 CNS 106% | SF-295 CNS 95.1% | SF-539 CNS 100% | UACC-257 melanoma 101% | M14 melanoma 113%

CCCCCOC(=O)c1c(C)[nH]c(/C=C2\N=C(c3ccc[nH]3)C=C2OC)c1C
inactive: DU-145 prostate 27.4% | SF-268 CNS 14.9%
active: K-562 leukemia -6.07% | MALME-3M melanoma -61.3% | MDA-MB-231 breast -48.5% | RXF 393 renal -47.3% | SF-295 CNS -37.2% | SF-539 CNS -41.6% | UACC-257 melanoma -20.1% | M14 melanoma -70.4%

Cc1ccccc1/C=C/C(=O)c1cccc(OCCCOc2cccc(C(=O)/C=C/c3ccccc3C)c2)c1
inactive: DU-145 prostate 102% [3 µM] | K-562 leukemia 73.6% [3 µM] | MALME-3M melanoma 108% [3 µM] | MDA-MB-231 breast 94.8% [3 µM] | RXF 393 renal 98.3% [3 µM] | SF-268 CNS 99.4% [3 µM] | SF-295 CNS 90.6% [3 µM] | SF-539 CNS 103% [3 µM] | UACC-257 melanoma 103% [3 µM] | M14 melanoma 103% [3 µM]

COc1ccc(-c2nc3c(ncc4ccc(=O)[nH]c43)s2)cc1
inactive: DU-145 prostate 67.7% | K-562 leukemia 93.3% | MALME-3M melanoma 93.9% | MDA-MB-231 breast 81.5% | RXF 393 renal 88.5% | SF-268 CNS 76.6% | SF-295 CNS 88.1% | SF-539 CNS 84% | UACC-257 melanoma 118% | M14 melanoma 74.7%

CCSc1oc(-c2ccccc2)nc1[P+](c1ccccc1)(c1ccccc1)c1ccccc1
inactive: DU-145 prostate 11.1% | SF-268 CNS 14.1% | SF-539 CNS 14.6%
active: K-562 leukemia 7.15% | MALME-3M melanoma -25% | MDA-MB-231 breast -12.8% | RXF 393 renal 0.296% | SF-295 CNS -4.41% | UACC-257 melanoma 7.79% | M14 melanoma 7.57%

O=C(Nc1cccc(-c2ccc(N3CCOCC3)nn2)c1)Nc1cccc(C(F)(F)F)c1
inactive: DU-145 prostate 80.5% | K-562 leukemia 46.1% | MALME-3M melanoma 89.5% | MDA-MB-231 breast 80.1% | RXF 393 renal 81.5% | SF-268 CNS 91.2% | SF-295 CNS 52% | SF-539 CNS 89.1% | UACC-257 melanoma 69.7% | M14 melanoma 63.1%

O=S(=O)(NCCNc1nccc(-c2c(-c3ccc(F)c(O)c3)nc3occn23)n1)c1ccc(Cl)cc1
inactive: DU-145 prostate 90.9% | K-562 leukemia 73.8% | MDA-MB-231 breast 60% | RXF 393 renal 57.5% | SF-268 CNS 80.5% | SF-295 CNS 97.4% | SF-539 CNS 102% | UACC-257 melanoma 41.6% | M14 melanoma 26.6%
active: MALME-3M melanoma 2.05%

Fc1cccc(Oc2ccc(Nc3ncnc4ccc(OCCCN5CCOCC5)cc34)cc2Cl)c1
inactive: DU-145 prostate 52.5% | MALME-3M melanoma 24.6% | MDA-MB-231 breast 61.4% | RXF 393 renal 55.5% | SF-268 CNS 54.4% | SF-295 CNS 82.7% | SF-539 CNS 88.1% | UACC-257 melanoma 12.5%
active: K-562 leukemia 3.55% | M14 melanoma -44%

Cn1ccnc1C(=O)/C=C/c1ccc(C(=O)Nc2ccccc2O)cc1
active: K-562 leukemia 7.38% | SF-295 CNS 6.78% | SF-539 CNS -19.3%
inactive: DU-145 prostate 45.6% | MALME-3M melanoma 57.8% | MDA-MB-231 breast 46.2% | RXF 393 renal 21.7% | SF-268 CNS 13.2% | UACC-257 melanoma 48.6% | M14 melanoma 71.5%

O=c1c2cccc3c(N4CCCC4)ccc(c32)c2nc3ccccc3n12
inactive: DU-145 prostate 78.1% | K-562 leukemia 76% | MALME-3M melanoma 70.4% | MDA-MB-231 breast 77.1% | RXF 393 renal 103% | SF-268 CNS 92% | SF-295 CNS 59.8% | SF-539 CNS 91.3% | UACC-257 melanoma 91.8% | M14 melanoma 91.5%
